Assay results as given in PubChem BioAssay (NCATS).
Several values for one entry are separate records, joined by “and”; a condition that tells them apart may be missing. Identical values can stand only once. Unmarked numbers belong to inactive results. Records with an inconclusive call do not appear. A call without a number means that no potency is given here. Activity calls are given as the source filed them. Unless noted, calls come from the whole dose curve; as a rule, active = well fitted curve in either direction with a large enough effect (not every such curve was filed as active); inconclusive = small, poorly fitted or top-dose-only effect, or another doubt; inactive = flat fitted curve, though single readings scatter.

Experiments:
[1] = AP1 Signaling Pathway (AID 357); settings: ME-180 AP-1-bla reporter, EGF-induced, beta-lactamase ratio, 5 h; series mostly up to 17.2 µM;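 note: ME-180 reporter cells stimulated with EGF at its EC50 level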
Procedure, shortened: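 In this screen, ME-180 cells in Opti-MEM with 0.5% dialyzed FBS received EC50 EGF and compound titrations for 5 h. AP-1 reporter beta-lactamase was detected via CCF4 ratio, giving AC50 for positive and negative modulators.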

[2] = target: Cytochrome P450 1A2 (Homo sapiens) (UniProt P05177); experiment: p450-cyp1a2 (AID 410; calls by dose curve; note: potency is the fitted concentration of half-maximal effect); settings: recombinant CYP1A2, luciferin-ME demethylation, luminescence; series mostly up to 57 µM
Procedure, shortened: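 O-Demethylation of luciferin 6' methyl ether by human CYP1A2 is monitored as luciferase luminescence. Substrate sits at Km (100uM); enzyme is 20nM. Values are scaled to 57 uM furafylline as maximal inhibition.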

[3] = NFAT Signaling Pathway (AID 444); settings: Jurkat NFAT-bla M1, carbachol, beta-lactamase ratio, 5 h;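 note: carbachol stimulus at about its EC50 of 1 µM final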
Procedure, shortened: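 Read-out: CCF4 FRET ratio (460 nm/530 nm) after 1 h RT dye loading, used for %activity and AC50 from titration series. Cells: Jurkat NFAT-β-lactamase/M1 line, treated with compound plus 1 uM carbachol for 5 h, 37 °C.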

[4] = Stat Signaling Pathway (AID 446); settings: ME-180 (cervical carcinoma) SIE beta-lactamase reporter, IL-6 stimulated, 5 h; series mostly up to 17.2 µM;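 note: ME-180 cervical cancer cells given 40 pM IL-6 alongside compound; SIE-controlled beta-lactamase reporter measured as 460/530 nm FRET emission ratio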
Procedure, shortened: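 Compound effects on IL-6-induced STAT reporter activity were measured in ME-180 cells. After overnight culture, cells were co-treated with 40 pM IL-6 for 5 hrs before beta-lactamase substrate loading at room temperature.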

[5] = target: Glucocorticoid receptor (Homo sapiens) (UniProt P04150); experiment: GR-GFP Redistribution (AID 450;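 active = compounds whose dose series gives a full or clear partial fitted curve of increased nuclear translocation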; note: potency is the fitted concentration of half-maximal effect); settings: U2OS GR-GFP nuclear translocation, laser cytometry, 2 h
[6] = target: Glucocorticoid receptor (Homo sapiens) (UniProt P04150); experiment: GR-EFC Redistribution (AID 451; calls by dose curve; note: potency is the fitted concentration of half-maximal effect); settings: CHO-K1 GR-EFC translocation, beta-gal luminescence, 2 h
Procedure, shortened: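 Translocation of GR-ED fusion to nuclear EA restores b-gal, read by luminescence after 1 h room-temperature detection. Engineered CHO-K1 biosensor cells, 1,000/well, exposed 2 h at 37 C to titrations up to 46 uM final.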

[7] = target: Mitogen-activated protein kinase 10 (Mus musculus) (UniProt Q61831); experiment: JNK3 AlphaScreen Assay (AID 530); settings: JNK3 lysate, c-Jun phosphorylation; series mostly up to 57.1 µM;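 note: kinase came from lysate of stimulated human HepG2 cells; signal reports phosphorylation of biotinylated GST-cJun 1-79 at Ser73 with 10 µM ATP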
Procedure, shortened: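 qHTS titrations with 15 min compound pre-incubation before adding ATP (10 uM final). Read-out: AlphaScreen of Ser73-phosphorylated biotin-GST-cJun using HepG2 lysate JNK3 activated by IL-1β and TNFα.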

[8] = target: 3',5'-cyclic-AMP phosphodiesterase 4B (Homo sapiens) (UniProt Q07343); experiment: qHTS Assay for Inhibitors of PDE-IV (AID 607; active = well fitted activation curve with a large enough effect in the main read-out, with a control signal flat, not every such curve was filed as active); settings: HEK293 ACTOne CNG channel cells, membrane potential fluorescence; series mostly up to 22.9 µM
Procedure, shortened: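 ACTOne HEK293 cells carry a modified cAMP-gated CNG channel and express endogenous PDE4; plated 1000 cells/well, compounds up to 22.9 uM final. Membrane-potential dye fluorescence (ex 535/em 590) was read; parental cells received 10 uM forskolin + 100 uM RO 20-1724.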

[9] = Cell Viability - BJ (AID 421; calls by dose curve;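 note: potency is the fitted concentration of half-maximal effect; cells exposed to compound for 40 hours at 37 °C before readout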); settings: BJ fibroblast viability, qHTS
Procedure, shortened: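 Luminescent ATP signal (CellTiter-Glo, 20 min at room temperature) served as the read-out of viable BJ cells after 40 hours of compound treatment. Responses were scaled between DMSO and 100 uM tamoxifen, and AC50 values were obtained by Hill modeling.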

[10] = Cell Viability - Jurkat (AID 426;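 active = dose-dependent loss of cell ATP signal giving a full or clear fitted curve, ranked by lower potency value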;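 note: potency is the fitted concentration of half-maximal effect; cells exposed to compound for 40 hours at 37 °C before ATP read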); settings: qHTS
Procedure, shortened: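 Cells of the human T-cell leukemia line Jurkat (E6-1) are seeded at 5000 per well, treated with compound across a concentration range for 40 hours at 37 °C, then lysed with CellTiter-Glo; luminescence reports ATP.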

[11] = Cell Viability - Hek293 (AID 427;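 active = compounds whose dose-response curve shows a full or clear partial loss of cell viability, called from curve shape rather than a numeric limit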;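 note: potency is the fitted concentration of half-maximal effect; cells exposed to compound for 40 hours at 37 °C before reading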); settings: qHTS
Procedure, shortened: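 Luminescent ATP read-out (CellTiter-Glo, 20 min RT) after 40 hr compound exposure at 37 °C in complete medium. Signal normalized to DMSO (basal) and 100 uM tamoxifen (100% inhibition); concentration-response fitted with the standard Hill equation to give AC50.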

[12] = Cell Viability - HepG2 (AID 433; calls by dose curve;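 note: potency is the fitted concentration of half-maximal effect; potency for ATP loss meaning cytotoxicity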); settings: qHTS
Procedure, shortened: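 ATP luminescence (CellTiter-Glo) after 40 h compound exposure, 37 °C, HepG2, 1500 cells/well, complete medium. Normalized: DMSO = basal, 100 uM tamoxifen = 100% inhibition. AC50 via standard Hill equation.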

[13] = Cell Viability - MRC5 (AID 434; calls by dose curve;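 note: potency is the fitted concentration of half-maximal effect; potency reflects cytotoxicity seen as loss of intracellular ATP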); settings: MRC5 lung fibroblast viability, qHTS
Procedure, shortened: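 AC50 values come from Hill-equation fits of intracellular ATP loss, measured by CellTiter-Glo luminescence. Normal lung fibroblasts (MRC5) had 40 hr compound treatment at 37 C, normalized between DMSO and 100 uM tamoxifen.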

[14] = Cell Viability - N2a (AID 540; active = well fitted curve in the direction sought with a large enough effect; an effect the other way counts as inactive or inconclusive; note: nearly all actives have a fitted effect of over 45% in size); settings: N2a mouse neuroblastoma cell viability; series mostly up to 92.2 µM
Procedure, shortened: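 Cytotoxicity was scored as loss of cellular ATP in N2a cells, a mouse neuroblastoma line. Compounds are applied in a qHTS concentration series for 40 hr at 37 °C.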

[15] = Cell Viability - NIH 3T3 (AID 541; active = well fitted curve in the direction sought with a large enough effect; an effect the other way counts as inactive or inconclusive; note: nearly all actives have a fitted effect of over 25% in size); settings: NIH 3T3 cell viability, qHTS; at 92.2 µM (top of the series)
Procedure, shortened: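 Cells seeded at 1000/well, rested 5 hr at 37 °C, then dosed and incubated 40 hr at 37 °C. CellTiter-Glo added, 20 min room temperature, luminescence read. AC50 by Hill fit.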

[16] = Cell Viability - HUV-EC-C (AID 542; active = well fitted curve in the direction sought with a large enough effect; an effect the other way counts as inactive or inconclusive; note: nearly all actives have a fitted effect of over 35% in size); settings: HUV-EC-C endothelial cell viability, qHTS; series mostly up to 92.2 µM
Procedure, shortened: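 Cells were seeded at 1000 per well and incubated 5 hr at 37 °C before compound addition. After 40 hr at 37 °C, CellTiter-Glo reagent was added for 20 min and luminescence read. AC50 values came from Hill-equation modelling.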

[17] = Cell Viability - H-4-II-E (AID 543; active = well fitted curve in the direction sought with a large enough effect; an effect the other way counts as inactive or inconclusive; note: nearly all actives have a fitted effect of over 35% in size); settings: H-4-II-E rat hepatoma viability; series mostly up to 92.2 µM
Procedure, shortened: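 Cells seeded at 1500 per well and rested 5 hr; compounds added; 40 hr incubation at 37 °C; CellTiter-Glo added, 20 min at room temperature; luminescence read. Hill-equation fits gave AC50.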

[18] = Cell Viability - SH-SY5Y (AID 544; active = well fitted curve in the direction sought with a large enough effect; an effect the other way counts as inactive or inconclusive; note: nearly all actives have a fitted effect of over 55% in size; note: potency is the fitted concentration of half-maximal effect); settings: SH-SY5Y neuroblastoma cell viability; series mostly up to 92.2 µM
Procedure, shortened: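 Cells were plated at 1500 per well and allowed 5 hr at 37 °C. Compounds were added across a concentration range and incubated 40 hr at 37 °C. CellTiter-Glo was added for 20 min at room temperature before luminescence reading.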

[19] = Cell Viability - Renal Proximal Tubule (AID 545; active = well fitted curve in the direction sought with a large enough effect; an effect the other way counts as inactive or inconclusive; note: nearly all actives have a fitted effect of over 40% in size); settings: renal proximal tubule cells viability; series mostly up to 91.7 µM
Procedure, shortened: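 Rat kidney proximal tubule cells, freshly isolated; 1000 cells/well, 5 hr settle, compound 40 hr 37 °C. CellTiter-Glo 20 min RT, luminescence read. AC50 by standard Hill fit.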

[20] = Cell Viability - Mesenchymal (AID 546; active = well fitted curve in the direction sought with a large enough effect; an effect the other way counts as inactive or inconclusive;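 note: cells exposed to compound for 40 hours before reading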); settings: mesenchymal cells viability, qHTS; series mostly up to 91.7 µM
Procedure, shortened: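 CellTiter-Glo luminescence (intracellular ATP, 20 min room temperature) after 40 hr compound exposure at 37 °C of 1000 glomerulus-derived human kidney mesenchymal cells/well; AC50 values obtained by fitting qHTS concentration-response data to the Hill equation.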

Sequence of Glucocorticoid receptor (Homo sapiens) (P04150 whole entry, looked up, the tested form may be a part): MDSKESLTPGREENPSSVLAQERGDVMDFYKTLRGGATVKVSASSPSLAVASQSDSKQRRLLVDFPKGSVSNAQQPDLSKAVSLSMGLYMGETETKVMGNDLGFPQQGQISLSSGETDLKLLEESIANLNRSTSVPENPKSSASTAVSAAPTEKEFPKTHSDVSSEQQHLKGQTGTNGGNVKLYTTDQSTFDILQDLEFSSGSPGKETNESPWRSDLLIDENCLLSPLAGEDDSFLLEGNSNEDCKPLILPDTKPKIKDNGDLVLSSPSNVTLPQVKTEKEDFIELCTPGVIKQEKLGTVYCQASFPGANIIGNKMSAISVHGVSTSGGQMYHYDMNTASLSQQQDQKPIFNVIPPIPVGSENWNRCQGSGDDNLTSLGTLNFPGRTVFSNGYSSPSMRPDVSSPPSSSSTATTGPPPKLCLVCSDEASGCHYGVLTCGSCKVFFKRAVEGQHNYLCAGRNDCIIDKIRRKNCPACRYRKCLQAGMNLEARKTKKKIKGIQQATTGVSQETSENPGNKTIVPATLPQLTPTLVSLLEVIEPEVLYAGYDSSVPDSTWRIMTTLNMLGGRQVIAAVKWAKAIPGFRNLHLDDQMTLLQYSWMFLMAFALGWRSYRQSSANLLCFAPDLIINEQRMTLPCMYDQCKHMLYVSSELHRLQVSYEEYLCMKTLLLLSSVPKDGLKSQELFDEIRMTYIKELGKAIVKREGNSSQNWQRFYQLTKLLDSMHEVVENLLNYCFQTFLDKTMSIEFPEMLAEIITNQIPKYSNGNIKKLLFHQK
Sequence of Cytochrome P450 1A2 (Homo sapiens) (P05177 whole entry, looked up): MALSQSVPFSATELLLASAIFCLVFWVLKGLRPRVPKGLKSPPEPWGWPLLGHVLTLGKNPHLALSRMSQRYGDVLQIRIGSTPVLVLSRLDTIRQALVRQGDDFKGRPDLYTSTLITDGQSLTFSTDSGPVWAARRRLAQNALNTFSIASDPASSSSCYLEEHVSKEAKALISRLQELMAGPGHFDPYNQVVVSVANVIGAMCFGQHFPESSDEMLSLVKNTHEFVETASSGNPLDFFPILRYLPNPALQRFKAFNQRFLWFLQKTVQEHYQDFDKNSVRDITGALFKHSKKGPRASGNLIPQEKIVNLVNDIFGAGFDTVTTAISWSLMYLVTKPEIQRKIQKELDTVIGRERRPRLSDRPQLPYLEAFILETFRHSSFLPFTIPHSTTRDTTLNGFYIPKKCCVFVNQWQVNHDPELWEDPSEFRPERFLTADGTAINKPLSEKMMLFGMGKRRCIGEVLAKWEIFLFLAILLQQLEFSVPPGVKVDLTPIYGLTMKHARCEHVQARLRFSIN
Sequence of 3',5'-cyclic-AMP phosphodiesterase 4B (Homo sapiens) (Q07343 whole entry, looked up): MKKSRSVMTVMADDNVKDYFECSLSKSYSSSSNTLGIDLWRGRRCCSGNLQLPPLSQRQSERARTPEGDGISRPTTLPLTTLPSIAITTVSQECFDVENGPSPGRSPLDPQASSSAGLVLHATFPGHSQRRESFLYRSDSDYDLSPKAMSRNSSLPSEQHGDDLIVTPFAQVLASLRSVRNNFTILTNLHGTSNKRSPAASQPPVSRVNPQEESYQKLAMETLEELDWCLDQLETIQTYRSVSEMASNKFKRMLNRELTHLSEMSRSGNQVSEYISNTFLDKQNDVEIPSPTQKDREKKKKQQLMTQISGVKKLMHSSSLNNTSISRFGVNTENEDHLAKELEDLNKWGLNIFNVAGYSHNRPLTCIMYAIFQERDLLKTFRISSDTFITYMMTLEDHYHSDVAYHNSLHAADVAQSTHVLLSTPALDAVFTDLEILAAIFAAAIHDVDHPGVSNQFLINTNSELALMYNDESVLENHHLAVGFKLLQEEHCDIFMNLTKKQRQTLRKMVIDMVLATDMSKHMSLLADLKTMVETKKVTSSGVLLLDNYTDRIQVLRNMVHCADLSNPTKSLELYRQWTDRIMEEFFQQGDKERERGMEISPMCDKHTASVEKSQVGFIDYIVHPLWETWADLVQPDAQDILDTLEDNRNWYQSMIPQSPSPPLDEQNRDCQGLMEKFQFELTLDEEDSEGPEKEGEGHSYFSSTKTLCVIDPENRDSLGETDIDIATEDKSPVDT

In the case of `O=c1[nH]oc2c1CCNC2`, the outcome [1] was “inactive”, the Potency [2] was “inactive” and the activity change, negative = inhibition ([3]; at 17.2 µM (top of the series)) was -9.07%. For the same compound, the activity change, negative = inhibition ([3]; at 38 µM (top of the series)) was 9.6%, the outcome [4] was “inactive” and the Potency [5] was > 46 µM and > 20.6 µM. For the same compound, the Potency [6] was > 46 µM and > 20.6 µM, the outcome [7] was “inactive” and the outcome [8] was “inactive”.

For `O=c1oc2ccccc2c(O)c1Cc1c(O)c2ccccc2oc1=O`, the Potency [2] was 12.6 µM (active), the activity change, negative = inhibition ([3]; at 17.2 µM (top of the series)) was -5.31% and the outcome [8] was “inactive”.

`Oc1ccc(Cl)cc1` showed a Potency [9] greater than 92 µM, a Potency [10] greater than 92 µM and a Potency [11] greater than 92 µM. The Potency [12] was greater than 92 µM, the Potency [13] was greater than 92 µM and the outcome [7] was “inactive”. For the same compound, the outcome [14] was “inactive”, the activity change, negative = cytotoxicity [15] was 5.07% and the Potency [16] was “inactive”. For the same compound, the Potency [17] was “inactive”, the Potency [18] was “inactive” and the outcome [19] was “inactive”. The outcome [20] was “inactive”.

For `CC(C)c1cccc(C(C)C)c1O`, the outcome [1] was “inactive”, the Potency [9] was greater than 92 µM and the Potency [10] was greater than 92 µM. For the same compound, the Potency [11] was greater than 92 µM, the Potency [12] was greater than 92 µM and the Potency [13] was greater than 92 µM. For the same compound, the activity change, negative = inhibition ([3]; at 17.2 µM (top of the series)) was -3.69%, the activity change, negative = inhibition ([3]; at 38 µM (top of the series)) was 7.25% and the outcome [4] was “inactive”. The outcome [7] was “inactive”, the outcome [14] was “inactive” and the activity change, negative = cytotoxicity [15] was 4.32%. For the same compound, the Potency [16] was “inactive”, the Potency [17] was “inactive” and the Potency [18] was “inactive”. The outcome [19] was “inactive”, the outcome [20] was “inactive” and the outcome [8] was “inactive”.

For `CCCCC/C=C\C/C=C\C/C=C\C/C=C\CCCC(=O)NCC(=O)O`, the outcome [1] was “inactive”, the Potency [2] was “inactive” and the activity change, negative = inhibition ([3]; at 38 µM (top of the series)) was -2.7%. The Potency [5] was greater than 46 µM, the outcome [7] was “inactive” and the outcome [8] was “inactive”.

For `[N-]=[N+]=CC(=O)OC[C@H](N)C(=O)O`, the outcome [1] was “inactive”, the activity change, negative = inhibition ([3]; at 17.2 µM (top of the series)) was -1.72% and the outcome [4] was “inactive”.

With `Cc1ncsc1CCCl` the Potency [2] was 31.6 µM (active), the Potency [5] was greater than 46 µM and the Potency [6] was greater than 46 µM. The outcome [7] was “inactive”.

With `C=CCN1C[C@H](C)N([C@H](c2ccc(C(=O)N(CC)CC)cc2)c2cccc(OC)c2)C[C@H]1C` the Potency [5] was greater than 46 µM, the Potency [6] was greater than 46 µM and the outcome [7] was “inactive”. The outcome [8] was “inactive”.

`CCOC(=O)CC(SP(=S)(OC)OC)C(=O)OCC` (stereo not given) showed a Potency [9] greater than 92 µM, a Potency [10] greater than 92 µM and a Potency [11] greater than 92 µM. The Potency [12] was greater than 92 µM, the Potency [13] was greater than 92 µM and the outcome [7] was “inactive”. The outcome [14] was “inactive”, the activity change, negative = cytotoxicity [15] was -25.9% and the Potency [16] was “inactive”. For the same compound, the Potency [17] was “inactive”, the Potency [18] was 12.6 µM (active) and the outcome [19] was “inactive”. The outcome [20] was “inactive”.

With `COc1cc(OC)c(OC)cc1C=O` the Potency [9] was greater than 92 µM, the Potency [10] was greater than 92 µM and the Potency [11] was greater than 92 µM. The Potency [12] was greater than 92 µM, the Potency [13] was greater than 92 µM and the outcome [14] was “inactive”. For the same compound, the activity change, negative = cytotoxicity [15] was 6.21%, the Potency [16] was “inactive” and the Potency [17] was “inactive”. The Potency [18] was “inactive”, the outcome [19] was “inactive” and the outcome [20] was “inactive”.
